Hits are enriched below; roughly 5% of the tested compounds scored in any of these assays.
AHR act – activates the human aryl hydrocarbon receptor | hit rate 2.5% among 320,000 | activation, % at 5 µM | P35869 | AHR-responsive luciferase reporter cells, luminescence; in the data active means activation above about 47%;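 further: 0% = vehicle wells and 100% = reference agonist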
EBI2 block – blocks human EBI2 receptor beta-arrestin signaling; inhibition, % at 5 µM; P32249; AID 651636; hit rate 0.81% among 360,000; EBI2 beta-arrestin recruitment, luminescence, 7a,25-OHC stimulated; in the data active means inhibition above about 38%;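 further: enzyme fragment complementation signal reports receptor beta-arrestin coupling in cells; 0% = agonist plus DMSO wells and 100% = wells without agonist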
SENP8 block-1 – inhibitors of human SENP8 protease. Q96LD8. purified SENP8, Z-RLRGG-aminoluciferin cleavage, luminescence. inhibition, % at 10 µM. hit rate 1.2% among 330,000. AID 2540; in the data active means inhibition above about 50%
SENP8 block-2 – blocks human SENP8 cleavage of Nedd8 substrate; Q96LD8; recombinant SENP8, Nedd8 substrate fluorescence; inhibition, % at 20 µM; hit rate 0.64% among 360,000; AID 602440; in the data active means inhibition mostly above about 40%, no sharp cut-off; inactive means mostly below about 27%
SENP6 block – blocks the human protease SENP6; hit rate 1.8% among 330,000; inhibition, % at 10 µM; Recombinant SENP6 catalytic domain, aminoluciferin luminescence; AID 2599;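 active means inhibition above about 50% at the single tested dose, limit read from the data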;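 further: plate controls were DMSO wells with enzyme for no effect and DMSO wells lacking enzyme for full effect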
Target sequence (Q9GZR1 628-1112 limits assumed): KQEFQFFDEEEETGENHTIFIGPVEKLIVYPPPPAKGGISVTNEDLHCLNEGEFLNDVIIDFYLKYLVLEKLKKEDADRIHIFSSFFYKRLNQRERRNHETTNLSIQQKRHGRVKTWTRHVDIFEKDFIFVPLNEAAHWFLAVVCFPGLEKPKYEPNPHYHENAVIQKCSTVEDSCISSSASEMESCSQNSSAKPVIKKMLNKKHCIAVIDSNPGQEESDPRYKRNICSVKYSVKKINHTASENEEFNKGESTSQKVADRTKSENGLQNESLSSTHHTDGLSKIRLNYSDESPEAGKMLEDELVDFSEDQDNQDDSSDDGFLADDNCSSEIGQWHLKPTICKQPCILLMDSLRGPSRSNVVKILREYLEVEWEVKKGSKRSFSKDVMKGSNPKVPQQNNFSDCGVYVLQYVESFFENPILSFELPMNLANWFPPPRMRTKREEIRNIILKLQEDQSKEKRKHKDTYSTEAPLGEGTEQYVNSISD
SENP7 block – inhibitors of human SENP7 protease | Q9BQF6 | recombinant SENP7, Z-RLRGG-aminoluciferin luminescence, 40 min | inhibition, % at 5 µM | hit rate 1.5% among 330,000;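 active means inhibition above about 50% at the single test dose, limit read from the data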;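 further: plate controls were DMSO with enzyme for no effect and no enzyme buffer wells for full effect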
SENP8 conf – confirmation of human SENP8 protease inhibitors | shares compounds with SENP7 block | hit rate 40% among 6,200 | AID 488912 | Recombinant SENP8, Z-RLRGG-aminoluciferin luminescence, 60 min | inhibition, % at 12.5 µM;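 active means mean inhibition across replicates above about 50%, limit read from the data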
SENP6 confirm – confirmation of human SENP6 protease inhibitors; shares compounds with SENP7 block; inhibition, % at 12.5 µM; AID 488915; hit rate 58% among 6,200; recombinant SENP6, Z-RLRGG-aminoluciferin luminescence
SENP7 confirm – confirmation of human SENP7 protease inhibitors; shares compounds with SENP7 block; recombinant SENP7, Z-RLRGG-aminoluciferin luminescence, 40 min; inhibition, % at 12.5 µM; hit rate 69% among 6,200
Casp3 select – selectivity test for SENP inhibitors: human caspase-3 inhibition. shares compounds with SENP7 block. hit rate 60% among 6,200. purified caspase-3, Z-DEVD-aminoluciferin luminescence, 60 min. inhibition, % at 12.5 µM;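 active means mean inhibition above about 50%, limit read from the data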;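 further: plate controls were enzyme with DMSO for no effect and wells without caspase-3 for full effect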
Luc interf – counter-screen for SENP inhibitors: luminescence interference; AID 488919; inhibition, % at 12.5 µM; hit rate 39% among 6,200; Pre-incubated SENP8/Z-RLRGG-aminoluciferin, luciferase luminescence interference; shares compounds with SENP7 block;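 active means mean inhibition above about 50% when retested at one dose, limit read from the data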;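 further: plate controls were DMSO wells with completed reaction for no effect and substrate without enzyme for full effect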
An asterisk follows results filed as active; . = no result shown.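 How the source made its calls, unless noted: active means mean inhibition above about 50% in the one-dose retest (limit read from the data); inactive means the rest.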

SMILES	AHR act	EBI2 block	SENP8 block-1	SENP8 block-2	SENP6 block	SENP7 block	SENP8 conf	SENP6 confirm	SENP7 confirm	Casp3 select	Luc interf
COc1cc(CNC(=O)C2CC2)ccc1OCc1ccccc1	8	-10	36	2	55*	48	43	40	78*	76*	39
CCOc1ccc2[nH]c3c(NCCN(CC)CC)ncnc3c2c1	7	8	0	-285	-2	-1	.	.	.	.	.
Cc1ccc(NC(=O)c2ccoc2C)cc1C	11	-2	92*	16	92*	97*	-2	94*	101*	96*	93*
CCN1CCC(N2CCN(c3ccc(Cl)cc3)CC2)CC1	-1	.	1	.	78*	2	-12	-10	-9	5	0
COc1cccc(C(=O)Nc2nnc(-c3cccs3)s2)c1	32	-17	20	-483	53*	53*	17	16	6	11	5
Nn1c(SCc2ccccc2)nc2c(cnn2-c2ccccc2)c1=O	31	0	22	9	62*	43	23	14	64*	32	17
Cc1cc(C)cc(NC(=O)Nc2ccc(N3CCCCC3)cc2)c1	16	10	80*	24	81*	82*	16	20	42	33	20
CC(C)(C)c1ccc(-c2nc3cc(N)ccc3o2)cc1	9	0	74*	-433	83*	78*	42	84*	95*	48	77*
Cc1cccc(NC(=O)c2cc(-c3cc(C)c(C)cc3O)n[nH]2)c1	-4	5	-8	12	17	45	.	.	.	.	.
Cc1ccccc1NC(=O)Nc1ccc2c(c1)CCC2	4	13	25	5	70*	84*	10	13	17	26	6
O=C(N/N=C/C(Cl)=C\c1ccccc1)c1cccs1	14	3	52*	-19	63*	43	9	59*	85*	31	9
Cc1ccccc1NC(=O)c1c(C)cc(=O)oc1C	0	0	-2	13	-28	-4	.	.	.	.	.
COc1ccc2cc(-c3ccn[nH]3)ccc2c1	3	-5	45	4	66*	59*	32	53*	84*	45	64*
O=C(O)c1ccc(-c2nc3scc(-c4ccccc4)c3c(=O)[nH]2)cc1	1	0	32	-405	61*	25	38	30	62*	23	18
CSc1nc2sc3c(c2c(=O)n1C)CCC3	0	-3	-23	19	-16	3	.	.	.	.	.
O=C(Cc1ccccc1)N1CCN(c2ccccc2F)CC1	3	2	59*	10	75*	-1	-4	-2	-2	7	1
COc1cc(OC)c2c(=O)cc(-c3ccccc3)oc2c1	2	2	46	-229	59*	57*	64*	61*	82*	77*	68*
CCN(c1ccc(NC(=O)COC(=O)c2cccs2)cc1)C(C)C	0	18	42	14	73*	64*	68*	65*	90*	71*	70*
CC(C)c1nc2sc3c(SCCN(C)C)ncnc3c2c2c1CCC2	.	3	.	12	.	.	.	.	.	.	.
CC(=O)Nc1ccc(NC(=O)c2cc(=O)c3ccccc3o2)cc1	0	0	3	10	-6	0	.	.	.	.	.

From PubChem BioAssay
